Screening results (PubChem)
Most compounds without a hit are left out; they make up all but 4.5% or so of the library.
DAX1 inh-1: DAX1 (NR0B1) inhibitors on StAR promoter, primary screen, cell-based, luminescence, SF-1 (NR5A1), full-length DAX-1; HEK293T StAR-luciferase reporter, SF-1/DAX-1 repression relief; inhibition, % at 6.8 µM; actives 1.1% (n = 370,000); AID 652010, 2013;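 active = inhibition above the mean over all tested compounds plus 3 SD, cut at about 3.6% in these data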;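 also: higher inhibition means more luminescence from relief of DAX-1 repression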
hgDAF-12 ag: H. glycines DAF-12 receptor agonists, primary screen, cell-based, luminescence, HEK293, GAL4 fusion, UAS-luciferase. Nuclear hormone receptor DAF-12 (Heterodera glycines), GAL4 fusion. HEK293 GAL4-hgDAF12 UAS-luciferase reporter, agonist luminescence; normalized to butyrate control. activation, % at 6.8 µM. actives 1.8% (n = 370,000);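 active = activation above a cutoff set at the mean of all screened compounds plus 3 SD, cut at about 10% in these data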
DAX1 inh-2: DAX1 (NR0B1) inhibitors, primary screen, cell-based, HEK293, Gal4-DAX1, luciferase luminescence | Nuclear receptor subfamily 0 group B member 1 (Homo sapiens), P51843 | HEK293 Gal4-DAX1 luciferase reporter | inhibition, % at 6.75 µM | actives 0.99% (n = 340,000);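 active = inhibition above the mean over all tested compounds plus 3 SD, cut at about 4.2% in these data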;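 also: inhibition shows as a rise in luminescence from relieved DAX1 repression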
Target sequence (P51843 207-470 limits assumed): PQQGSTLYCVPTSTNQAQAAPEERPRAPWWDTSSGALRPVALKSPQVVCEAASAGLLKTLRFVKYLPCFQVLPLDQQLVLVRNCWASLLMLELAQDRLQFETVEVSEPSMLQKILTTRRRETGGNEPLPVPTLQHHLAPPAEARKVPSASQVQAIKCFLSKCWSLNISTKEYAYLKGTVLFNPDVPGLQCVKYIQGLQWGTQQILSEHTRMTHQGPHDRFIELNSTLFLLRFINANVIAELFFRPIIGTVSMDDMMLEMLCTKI
ssDAF12 agonist: S. stercoralis DAF-12 nuclear receptor activators, primary screen, cell-based, luminescence, HEK293, GRIP1 co-expression, lit1-tk-luc; HEK293 ssDAF-12/GRIP1 lit1-tk-luc reporter; % of 3 µM dafachronic acid response; activation, % at 6.8 µM; Nuclear hormone receptor DAF-12 (Strongyloides stercoralis); actives 1% (n = 370,000);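 active = activation above the mean over all tested compounds plus 3 SD, cut at about 0.9% in these data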
hcDAF12 agonist: H. contortus DAF-12 nuclear receptor activators, primary screen, cell-based, luminescence, HEK293, lit1-tk-luc reporter | HEK293 hcDAF-12 lit1-tk-luc reporter; 0% DMSO, 100% Δ7-dafachronic acid | activation, % at 6.8 µM | actives 1.4% (n = 370,000) | AID 652067, 2013;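 active = activation above the mean of all tested compounds plus 3 SD, cut at about 5.5% in these data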
GAA850 FXN act: FXN promoter activators, primary screen, cell-based, luciferase luminescence, HEK293 lucGAA850; HEK293 lucGAA850 FXN promoter luciferase reporter, 24 h; percent of 10 µM SAHA response; activation, % at 6 µM; actives 0.56% (n = 360,000);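 active = activation above the average of all compounds screened plus 3 SD, cutoff fixed separately per campaign, cut at about 7.5% in these data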
A number is an active result; n = inactive; x = no result shown.

SMILES	DAX1 inh-1	hgDAF-12 ag	DAX1 inh-2	ssDAF12 agonist	hcDAF12 agonist	GAA850 FXN act
COC(=O)[C@]12C[C@H](CC(=O)NCc3cccc4ccccc34)C(=O)N(CCc3ccc(OC)c(OC)c3)C1=C[C@H](C(C)C)O[C@@H]2C1CC1	n	n	x	n	n	x
C=CCc1cc(Cl)ccc1OCCNCCCOC	n	n	7.1	n	n	n
Cc1cc(N2CCN(C(=O)OC(C)(C)C)C[C@H]2C)ccc1N1CC[C@@H](O)C1	n	n	x	n	n	x
CCOC(=O)N1CCN(c2c(NCCN3CCCCC3CC)c(=O)c2=O)CC1 (stereo unspecified)	4.2	n	n	n	n	n
CC(=O)c1c(C)[nH]c(C(=O)CN2C(=O)NC3(CCCCC3)C2=O)c1C	4.1	n	n	n	n	n
C=C(C)C1CC=C(C)/C(=N/NC(=O)c2cccs2)C1 (stereo unspecified)	n	n	n	n	n	n
COC(=O)c1sc(NC(=O)CSc2nnc(Cn3nnc4ccccc43)n2C)nc1C	n	n	n	1.1	n	n
COc1cccc(C(=O)OCC(=O)Nc2nnc(-c3ccccc3)o2)c1	n	n	5.3	n	n	n
COCCCNCCOCCOc1ccc(C)cc1Br	n	n	n	n	5.7	n
COCCCNC(=O)CNC(=S)N(Cc1ccc(F)cc1)C1CCCCC1	n	n	n	1.2	n	n
O=C(C1CCCN1S(=O)(=O)c1ccc([N+](=O)[O-])cc1)N1CCN(c2ccccc2)CC1 (stereo unspecified)	n	n	x	n	n	x
CCn1cc(C(=O)N2CCc3ccccc32)c(=O)c2cc(S(=O)(=O)N3CCOCC3)ccc21	n	n	n	n	5.9	n
CCOC(=O)[C@]12CCC=C1N(Cc1ccc(Cl)cc1Cl)C(=O)[C@H](CC(=O)N1CCSCC1)C2	n	n	x	n	n	x
CC(C)S(=O)(=O)N1CCCC(c2cc(C(=O)Nc3ccc(F)c(Cl)c3)no2)C1 (stereo unspecified)	n	n	x	n	n	n
Cc1noc(/C=C/Nc2ccc(F)cc2F)c1[N+](=O)[O-]	n	12.4	n	n	n	n
O=C(CNC(=O)c1ccco1)Nc1cccc(Cl)c1	n	n	n	n	5.8	n
N/C(=N\OC(=O)c1ccccc1Br)c1ccc([N+](=O)[O-])cc1	n	n	n	n	6.1	n
CC(C)(C)C(=O)OC12CCCN(C1)/C(=C/c1cccnc1)C2 (stereo unspecified)	n	n	x	n	n	x
CN=Cc1sc2ccccc2c1O	n	n	n	n	n	n
COc1ccccc1CNC(=O)CSc1ccsc1[N+](=O)[O-]	n	11	n	n	n	n
CCOC(=O)[C@@]12CCCC=C1N(CCc1ccc(Cl)cc1)C(=O)[C@H]2CC(=O)N1CCC(c2ccccc2)CC1	n	n	x	n	n	x
Cc1cc(=O)nc2c3ccccc3n(CC(=O)NC(C)c3ccc4c(c3)OCCO4)n12 (stereo unspecified)	n	n	n	n	6.0	n
O=C(/C=C/c1cccc([N+](=O)[O-])c1)OCC(=O)N1CCN(C(=O)c2ccco2)CC1	n	11.5	n	n	n	n
CCOc1cc(/C=N/NC(=O)C(=O)N2CCCC2)ccc1O	n	n	n	n	n	n
C#CCCCN([C@@H](CC(C)C)C(=O)OC)S(=O)(=O)c1ccccc1Br	n	n	x	n	n	x
SMILES	DAX1 inh-1	hgDAF-12 ag	DAX1 inh-2	ssDAF12 agonist	hcDAF12 agonist	GAA850 FXN act
O=[N+]([O-])c1ccc(O)c(C2=NNC(c3ccccc3F)C2)c1 (stereo unspecified)	n	n	n	n	n	n
CCOC(=O)CC[C@@H]1CC[C@]2(CCCN(C(=O)c3ccno3)C2)O1	n	n	x	n	n	x
O=C(Cn1nc(-c2ccccc2)ccc1=O)NCCc1cccc(F)c1	n	n	x	n	n	x
COCCn1c(SCC(=O)Nc2ccccc2C)nc2c(oc3ccccc32)c1=O	n	n	n	n	n	n
Cc1ccnc(SCC(=O)c2cccs2)n1	n	n	n	n	n	n
COc1ccc(-c2cc(C(=O)NCc3cccnc3)no2)cc1	n	n	n	n	n	n
N#CCCN(C(=O)c1cc2c(s1)-c1ccccc1S(=O)(=O)C2)c1ccccc1	n	n	n	n	n	n
CCOC(=O)Cn1c(=O)cc(C)c2ccccc21	n	n	4.5	n	n	n
Fc1ccc(NC(=S)N2CCc3ccccc3C2)c(F)c1	n	n	5.6	n	n	n
COCCNC(=S)N(C)[C@H]1C[C@H]2c3[nH]c4c(-c5ccc6c(c5)OCO6)cccc4c3CCN2C[C@H]1[C@H](C)O	n	n	x	n	n	x
O=C(Nc1nnc(C2CC2)s1)c1cccs1	3.8	n	n	n	n	n
C=C(C1=CCN(S(=O)(=O)C(C)(C)C)[C@H]1CCO)c1ccccc1	n	n	5.8	n	n	n
Cc1sc(N/N=C/C=C/c2ccccc2)nc1-c1ccccc1	n	n	n	n	6.0	n
CC(=O)c1c(O)c2ccccc2n(C)c1=O	n	n	n	n	n	n
O=C(COC(=O)c1cccc(Br)c1)NCCNC(=O)COC(=O)c1cccc(Br)c1	n	n	n	n	n	n
CCC(C)(C(=O)NC1CCCCC1)N(C)C(=O)c1ccccn1 (stereo unspecified)	n	n	n	n	6.1	n
Cc1cccc(NC(=O)C2C3CCCCC32)c1 (stereo unspecified)	n	n	5.5	n	n	n
O=C(Nc1ccc2c(c1)OCCO2)c1cccnc1	n	n	n	n	n	n
Fc1cccc(Cc2c(-c3cccc(Br)c3)nc3ccc(Br)cn23)c1	n	n	x	n	n	x
N/C(=N\OC(=O)c1ccccc1F)c1cccc([N+](=O)[O-])c1	n	n	5.4	n	n	n
O=C(Cn1nnc2ccccc21)NCc1ccccc1	n	10.8	n	n	n	n
